Counter-ions that a name gives are not always drawn.
Tested on: MDA-MB-468
Assay: phospho-S6 immunofluorescence (DAPI-normalised), per-plate z-score; higher = higher phospho-S6 signal (less pathway suppression)
Conditions: 24 h
Description: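 GPCR-targeted compound library (MedChemExpress HY-L006) tested on MDA-MB-468 PTEN-null TNBC cells in 384-well plates at 0.1, 1 or 10 uM, combined with vehicle, GDC0941 450 nM or lapatinib 1 uM, for 24 h. Phospho-S6 (S240/244) immunofluorescence normalised to DAPI and expressed as a per-plate z-score; values are the mean of biological triplicates.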

| SMILES | phospho-S6 immunofluorescence (z-score) (co-treatment: GDC0941 450 nM) | phospho-S6 immunofluorescence (z-score) (co-treatment: lapatinib 1 uM) | phospho-S6 immunofluorescence (z-score) (co-treatment: vehicle) |
| --- | --- | --- | --- |
| CN1[C@@H]2CC[C@H]1C[C@@H](OC(=O)c1c[nH]c3ccccc13)C2 [Tropisetron] (compound 10 µM) | 0.73 | 1.44 | 0.31 |
| O=C(NC(Cc1cc(=O)[nH]c2ccccc12)C(=O)O)c1ccc(Cl)cc1 (configuration not stated) [Rebamipide] (compound 10 µM) | 0.69 | 1.1 | 0.16 |
| O=C(O[C@@H]1C[C@@H]2C[C@H]3C[C@H](C1)N2CC3=O)c1c[nH]c2ccccc12 [Dolasetron] (compound 10 µM) | -0.34 | -0.11 | -0.46 |
| C[C@H]1C[C@H]2[C@@H]3CCC4=CC(=O)C=C[C@]4(C)[C@H]3C(=O)C[C@]2(C)[C@@]1(O)C(=O)CO [Meprednisone] (compound 10 µM) | 0.11 | -0.5 | -0.52 |
| CC(C[N+](C)(C)C)OC(N)=O (configuration not stated) [Bethanechol (chloride)] (compound 10 µM) | 0.67 | 0.01 | 0.6 |
| CCN1CCCC1CNC(=O)c1cc(S(N)(=O)=O)ccc1OC (configuration not stated) [Sulpiride] (compound 10 µM) | -0.13 | 0.19 | 0.05 |
| NC1=NCC2c3ccccc3Cc3ccccc3N12 (configuration not stated) [Epinastine] (compound 10 µM) | -0.05 | -0.81 | 0.35 |
| CC(=O)OCC(=O)NCCCOc1cccc(CN2CCCCC2)c1 [Roxatidine (Acetate Hydrochloride)] (compound 10 µM) | 0.24 | 0.32 | 0.91 |
| Oc1cc2c(cc1O)C(c1ccccc1)CNCC2 (configuration not stated) (compound 10 µM) | 0.77 | 0.35 | 1.06 |
| O=C1O[C@]2(CC[C@H](C(=O)Nc3ccn(-c4ccccc4F)n3)CC2)c2cnccc21 (compound 10 µM) | 0.73 | -0.47 | 0.3 |
| COc1ccccc1N1CCN(CC(O)COc2cccc3ccccc23)CC1 (configuration not stated) [Naftopidil] (compound 10 µM) | -0.13 | -0.63 | 0.64 |
| CC(O)Cn1cnc2c1c(=O)n(C)c(=O)n2C (configuration not stated) [Proxyphylline] (compound 10 µM) | 0.64 | 0.19 | -0.72 |
| COc1ccc2c(c1)c(CC(=O)N1CCOCC1)c(C)n2C(=O)c1ccc(Cl)cc1 (compound 10 µM) | -3.35 | -6.12 | -6.12 |
| Cc1[nH]cnc1CN1CCc2c(c3ccccc3n2C)C1=O [Alosetron (Hydrochloride)] (compound 10 µM) | 0.22 | -0.22 | 1.01 |
